Screens: PubChem BioAssay, National Center for Advancing Translational Sciences (NCATS)
WRN helicase inh-1: inhibitors of human WRN helicase; WRN helicase unwinding, fluorescent forked duplex, kinetic; 0.46% of 360,000 active; Potency, µM (titrated, usually from 114 µM), usual class: inhibitors; also: nearly all actives have a fitted effect of over 55% in size
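Enzyme (20 nM final) and test compound sit together 15 min at room temperature before substrate addition. Substrate is a single-forked duplex oligonucleotide (100 nM) labelled with fluorophore and quencher, with 2 mM ATP; helicase unwinding raises red fluorescence, read kinetically.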
POLH inh: blocks human DNA polymerase eta activity. Potency, µM (highest dose often 114 µM), most hits filed as inhibitors. Q9Y253. recombinant Pol eta, fluorescent DNA replication assay. 1.2% of 390,000 active. AID 588591
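Pol eta (10 nM) was preincubated with compounds for 15 min at room temperature, after which fluorescent replication substrate (50 nM final) was added to start the reaction. Fluorescence was read kinetically at 0 and 10 min.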
POLB inh: blocks human DNA polymerase beta activity; Pol beta primer extension/strand displacement, fluorescence kinetic; Potency, µM (highest dose often 114 µM), most hits filed as inhibitors; AID 485314; P06746; 1.3% of 340,000 active
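Homogeneous kinetic assay of primer extension and strand displacement by 10 nM Pol beta, preincubated 15 min at room temperature with compound before 50 nM substrate (final) was added. Read at 0 and 10 min; four-parameter Hill fit.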
Pol kappa inh: DNA polymerase kappa (human) inhibition. AID 588579. purified Pol kappa, fluorescent DNA synthesis assay, 10 min. Potency, µM (titrated, usually from 107 µM), most hits filed as inhibitors. Q9UBT6. 0.53% of 400,000 active
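Here, compound and 10 nM enzyme are combined for 15 min at room temperature; adding 50 nM substrate (final) starts DNA synthesis, tracked by fluorescence at 0 and 10 min against buffer-only wells.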
PI5P4K alpha inh: PI5P4K alpha (human) kinase inhibition | P48426 | 1.2% of 330,000 active | max response, % | PI5P4Kalpha enzyme, ADP-Glo luminescence, 60 min; hits give low values | AID 652105; active = max response of -50% or lower; inconclusive = between -30% and -50%; inactive = -30% or higher; also: value at the top dose of about 77 µM
Target sequence (P48426 whole entry, looked up): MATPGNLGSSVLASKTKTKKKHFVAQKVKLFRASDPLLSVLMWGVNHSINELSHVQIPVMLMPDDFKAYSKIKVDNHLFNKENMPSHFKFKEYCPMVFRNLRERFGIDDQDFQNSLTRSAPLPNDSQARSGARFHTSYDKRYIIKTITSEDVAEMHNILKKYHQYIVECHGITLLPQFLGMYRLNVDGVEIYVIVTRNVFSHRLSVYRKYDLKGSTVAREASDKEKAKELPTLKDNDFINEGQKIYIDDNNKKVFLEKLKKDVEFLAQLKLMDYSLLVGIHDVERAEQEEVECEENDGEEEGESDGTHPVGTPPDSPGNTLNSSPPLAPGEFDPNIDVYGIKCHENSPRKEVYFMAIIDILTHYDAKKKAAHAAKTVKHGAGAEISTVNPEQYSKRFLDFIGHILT
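Quantitative HTS of the MLSMR library against PI5P4Kalpha with substrate. ATP added last at 5 microM final; room temperature, 60 minutes. Remaining ATP depleted, ADP converted and read as luminescence.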
Pol iota inh: inhibitors of human DNA polymerase iota. Potency, µM (top dose mostly 115 µM), usual class: inhibitors. AID 588590. Pol iota fluorescent replication assay, 10 min. Q9UNA4. 1% of 390,000 active
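Fluorescent replication assay read twice, at 0 min and 10 min after adding 50 nM (final) substrate. Enzyme (10 nM) and compounds were first incubated 15 min at room temperature; enzyme-free buffer wells were negative controls.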
WRN helicase inh-2: confirmation of human WRN helicase inhibitors; shares compounds with WRN helicase inh-1; Potency, µM (titrated, usually from 57.1 µM), hits mostly inhibitors; WRN helicase DNA unwinding, fluorescence kinetic; AID 720497; 63% of 610 active; also: nearly all actives have a fitted effect of over 65% in size
TO DNA binding: counter-screen for WRN helicase inhibitors: DNA binding. shares compounds with WRN helicase inh-1. thiazole orange DNA binding displacement, fluorescence. Potency, µM (doses to about 57.1 µM), hits mostly inhibitors. 10% of 610 active. AID 720499;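 also: drop in dye fluorescence marks compound binding to DNA; nearly all actives have a fitted effect of over 60% in size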
BLM counter: counter-screen for WRN helicase inhibitors: human BLM helicase inhibition. shares compounds with WRN helicase inh-1. Recombinant BLM helicase DNA unwinding, red fluorescence. Potency, µM (top dose mostly 57.1 µM), most hits filed as inhibitors. 60% of 610 active. AID 720503; also: nearly all actives have a fitted effect of over 60% in size
ADP-Glo interf: ADP-Glo luciferase interference, PI5P4K counter-screen; 1,100 tested, under 10 active; ADP-Glo detection counter-screen, luciferase luminescence, no enzyme; shares compounds with PI5P4K alpha inh; Potency, µM (highest dose often 76.9 µM), most hits filed as inhibitors
Of the large screens only hits and unclear results are named; the others gave an inactive call (follow-up assays come after a bar, where shown). Hits are enriched below; roughly 2.8% of the tested compounds scored in any of these assays. Unless noted, calls follow the shape of the dose curve; as a rule, active = well fitted curve in the direction sought with a large enough effect; inconclusive = small, poorly fitted or top-dose-only effect, or another doubt; inactive = no such curve, though single readings can be large; an effect the other way counts as inactive or inconclusive.

COc1ccc(C(=O)C2CCCN(Cc3ccon3)C2)c(OC)c1 (centres undefined)	POLH inh inconclusive, Pol kappa inh inconclusive, PI5P4K alpha inh -83.6, Pol iota inh 89.1µM | ADP-Glo interf inactive
Cc1[nH]c(=O)n(C(C)(C)C)c(=O)c1Cl	none (no result: WRN helicase inh-1, POLH inh, POLB inh, PI5P4K alpha inh, Pol iota inh)
Clc1ccccc1Cl	none (no result: WRN helicase inh-1, POLH inh, POLB inh, PI5P4K alpha inh, Pol iota inh)
O=c1c2ccccc2nc(/C=C/c2ccccc2)n1-c1ccccc1O	none
N#CC1c2ccccc2-n2nncc2CN1Cc1cc(Cl)cc(Cl)c1 (centres undefined)	PI5P4K alpha inh -59.6, Pol iota inh inconclusive (no result: POLB inh) | ADP-Glo interf inactive
O=C(COc1ccc(Br)cc1)N1CCN(Cc2ccc3c(c2)OCO3)CC1	none
COc1ccc(CN2Cc3cnnn3-c3ccccc3C2C#N)cc1 (centres undefined)	Pol iota inh inconclusive (no result: POLB inh)
O=c1c2ccccc2nc(/C=C/c2cccnc2)n1Cc1ccccc1	WRN helicase inh-1 31.6µM, POLH inh inconclusive, Pol iota inh 2.82µM | WRN helicase inh-2 inactive | TO DNA binding inactive | BLM counter inactive
